In ChEMBL document CHEMBL3988442, “University of Dundee, Small-Polar-MMV Screening Library” (2021) one finds Percent Effect data, which are given here for 51 compounds.

Experiment [1] has as its target T1, Aspartate--tRNA(Asp/Asn) ligase (Mycobacterium tuberculosis (strain ATCC 25618 / H37Rv)) (UniProt P9WFW3). Further: in the data most compounds retested in dose-response had high values.
T1 sequence (whole entry): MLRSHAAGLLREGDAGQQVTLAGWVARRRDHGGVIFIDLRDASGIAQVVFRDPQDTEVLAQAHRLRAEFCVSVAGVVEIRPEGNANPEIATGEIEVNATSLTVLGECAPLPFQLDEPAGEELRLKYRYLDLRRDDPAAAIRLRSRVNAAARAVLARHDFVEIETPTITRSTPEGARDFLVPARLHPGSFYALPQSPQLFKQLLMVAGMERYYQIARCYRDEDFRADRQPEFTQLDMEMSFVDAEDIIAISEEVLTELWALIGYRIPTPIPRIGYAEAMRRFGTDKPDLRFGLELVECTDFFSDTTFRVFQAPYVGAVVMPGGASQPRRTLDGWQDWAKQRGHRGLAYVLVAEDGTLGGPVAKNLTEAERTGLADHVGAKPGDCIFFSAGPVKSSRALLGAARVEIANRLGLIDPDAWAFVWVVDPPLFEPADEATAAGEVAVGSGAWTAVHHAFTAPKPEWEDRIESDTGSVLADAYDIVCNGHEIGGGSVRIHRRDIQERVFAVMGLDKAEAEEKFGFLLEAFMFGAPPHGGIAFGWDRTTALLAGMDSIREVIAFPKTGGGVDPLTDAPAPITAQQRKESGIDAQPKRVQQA
The experiment is described as follows: Assay for Asp RNA synthetase-1 from Mycobacterium tuberculosis. The class given is functional. On the set-up: scale not given: direction of the effect not stated beside the values. The following applies: 30 µM.

For experiment [2], the target named is Shiga toxin 2 (Escherichia coli O157:H7) (UniProt P09385+P09386). The experiment is described as follows: E. coli 0.157:H7 Shiga Toxin SOP - stx2 screening assay. The class given is functional. On the set-up: scale not given: direction of the effect not stated beside the values. Conditions: 30 µM.

Molecules are shown by their SMILES.

Consider `Fc1cccc(CN2CCC(c3n[nH]c4ncccc34)CC2)c1F`, for which the Percent Effect in experiment [1] was -3.17%; in experiment [2], -6.18%.

`O=C(O)C1(Cc2cc(-c3cccc(F)c3)no2)CCOCC1`: the Percent Effect is -1.59% in experiment [1] and 9.34% in experiment [2].

Consider `CCNC(=O)Nc1ccc2c(ccn2CC(=O)N(CC)CC)c1`, for which the Percent Effect in experiment [1] was -3.17%; in experiment [2] it was 30.4%.

On to `CCC(CC)C(O)CNC(=O)Nc1cc(C)nn1C` (configuration not stated), for which the Percent Effect in experiment [1] is -1.77%; in experiment [2], -3.6%.

In the case of `Cc1ccc(C(=O)N2CCSCC2)cc1NC(=O)Cn1cncn1`, the Percent Effect in experiment [1] was -1%; in experiment [2] it was -22.8%.

In the case of `Cc1oncc1C(=O)N1CCC2(CC1)CC(c1ccccc1)C(=O)N2C` (configuration not stated), the Percent Effect in experiment [1] was -1.78%; in experiment [2], -15.3%.

Turning to `O=C(CCn1cncn1)NC1(c2cccc(Br)c2)CCC1`, the values for the Percent Effect in experiment [1] and in experiment [2] were 8.08% and -21.1%, respectively.

For the compound `CCCn1nc2c(cc1=O)CN(CCCS(N)(=O)=O)CC2`, the Percent Effect came to 18.8% in experiment [1] and 7.35% in experiment [2].

On to `NC(=O)N1CCC2(CCN(Cc3cccc(F)c3)CC2)CC1`, for which the Percent Effect in experiment [1] was -3.39%; in experiment [2], -34.5%.

Consider `CCc1nc(C)c([C@H]2CN(C)C[C@@H]2C(=O)Nc2ccc(OC)cc2)[nH]1`, for which the Percent Effect in experiment [1] is -1.19%; in experiment [2], 9.62%.

As to `Cc1cncc(C2CCCN(C(=O)c3c[nH]c(=O)[nH]c3=O)C2)n1` (configuration not stated), the results for the Percent Effect in experiment [1] and in experiment [2] were 3.87% and 26.6%, respectively.

`COCC1c2nnn(CC3CC3)c2CCN1C(=O)Cc1cccs1` (configuration not stated): the values for the Percent Effect in experiment [1] and in experiment [2] were 4.11% and -2.97%, respectively.

On to `COc1ccc(C)cc1C(C)NC(=O)NCCCn1cncn1` (configuration not stated), for which the Percent Effect in experiment [1] was 2.78%; in experiment [2], -12.9%.

In the case of `O=C(NCC1CCS(=O)(=O)C1)c1sccc1-c1ccc(F)cc1` (configuration not stated), the values for the Percent Effect in experiment [1] and in experiment [2] were -1.09% and -3.87%, respectively.

On to `CN(Cc1cccc(F)c1)C(=O)CN1CCOC(Cn2cccn2)C1` (configuration not stated), for which the Percent Effect was -0.139% in experiment [1] and 0.15% in experiment [2].

Consider `Cn1cnnc1C1CCCN(C(=O)NCCOc2ccccc2)C1` (configuration not stated), for which the Percent Effect in experiment [1] was -4.29%; in experiment [2], -30.2%.

Consider `Cc1[nH]ccc1C(=O)N1CCC(c2nnc(Cn3cccn3)n2C)CC1`, for which the figures for the Percent Effect in experiment [1] and in experiment [2] were -2.14% and -9.29%, respectively.

On to `Fc1ccc(CN2CCC(c3nccnc3-n3ccnc3)CC2)cc1`, for which the figures for the Percent Effect in experiment [1] and in experiment [2] were -5.52% and -0.684%, respectively.

Regarding `CC(C)CCN1Cc2c(C(=O)O)ncn2-c2ccccc2S1(=O)=O`, the Percent Effect in experiment [1] is -0.474%; in experiment [2], -10.7%.

For `O=C1C[C@H]2[C@@H](CCN2C(=O)Cc2cccs2)N1Cc1cccnc1`, the Percent Effect was -2.94% in experiment [1] and -6.22% in experiment [2].

On to `Clc1ccc2cccnc2c1CN1CCCC(Cn2cncn2)C1` (configuration not stated), for which the Percent Effect in experiment [1] is -1.86%; in experiment [2], -6.27%.

On to `Cn1nc(C2CCCN(Cc3ccsc3)C2)c2nccnc21` (configuration not stated), for which the values for the Percent Effect in experiment [1] and in experiment [2] were -2.96% and -14.3%, respectively.

As to `COc1ccccc1C1(C(=O)NCCN2CCOCC2)CCOCC1`, the Percent Effect was 10.8% in experiment [1] and 21.5% in experiment [2].

`CCc1noc(C(C)N(C)CC(=O)Nc2c(C)cccc2C)n1` (configuration not stated): the Percent Effect is -10.4% in experiment [1] and 10.3% in experiment [2].

Turning to `CCn1cnnc1C1CCN(C(=O)c2ccc(Cl)s2)CC1`, the results for the Percent Effect in experiment [1] and in experiment [2] were -0.371% and -7.76%, respectively.

Turning to `CCOC(=O)N1CCN(C(=O)c2sc(-c3ccccc3F)nc2C)CC1`, the figures for the Percent Effect in experiment [1] and in experiment [2] were 3.76% and -8.58%, respectively.

On to `Cc1ccc(NC(=O)Cn2cc(I)cn2)cc1`, for which the Percent Effect in experiment [1] was 1.25%; in experiment [2], -45.6%.

Take `COCC(=O)N(C)Cc1cccc(Cl)c1`: the figures for the Percent Effect in experiment [1] and in experiment [2] were -0.779% and -8.03%, respectively.

In the case of `CCc1nc(CN2CCN(C(=O)c3cnccn3)CC2)cs1`, the Percent Effect in experiment [1] was -2.04%; in experiment [2], -21.2%.

Turning to `CCn1c(Cn2cncn2)nnc1C1CCN(C(=O)CCSC)CC1`, the Percent Effect turned out to be 1.37% in experiment [1] and 8.61% in experiment [2].

`COCCNS(=O)(=O)c1cccc2c1CN(C(=O)c1ccccc1)CC2`: the values for the Percent Effect in experiment [1] and in experiment [2] were -2.79% and -27.5%, respectively.

Consider `Cc1cnc2n(c1=O)C(CC(=O)NCc1cc(-c3cccs3)on1)CS2` (configuration not stated), for which the results for the Percent Effect in experiment [1] and in experiment [2] were 1.62% and -30.9%, respectively.

Turning to `OC(CN1CCN(Cc2nnc(C3CC3)o2)CC1)c1ccccc1` (configuration not stated), the Percent Effect in experiment [1] is -1.28%; in experiment [2], 6.16%.

`Cc1ccc2c(n1)N(Cc1cccnc1)CCN(C(=O)C1CCC1)C2`: the results for the Percent Effect in experiment [1] and in experiment [2] were 14.8% and -15.2%, respectively.

For the compound `CCN(CCNC(=O)c1ccccc1Br)C1CC1`, the Percent Effect in experiment [1] is -1.24%; in experiment [2], 9.65%.

Regarding `CC(=O)NC1CCCN(C(=O)NCc2cccnc2N(C)C)C1` (configuration not stated), the values for the Percent Effect in experiment [1] and in experiment [2] were -7.86% and -12.4%, respectively.

With `Cc1nc(C)n(CC2CCCN2Cc2nc3ccccc3n2C)n1` (configuration not stated), the Percent Effect in experiment [1] is -7.69%; in experiment [2] it was 5.05%.

As to `Cc1oc(C)c(C(=O)NCc2ccccc2S(=O)(=O)N(C)C)c1C`, the Percent Effect was -6.28% in experiment [1] and 37.9% in experiment [2].

Consider `CCCNC(=O)c1sc(Nc2ccc(Cl)cn2)nc1C`, for which the Percent Effect in experiment [1] is -4.04%; in experiment [2] it was -46.7%.

For `Fc1cccc(-c2nc(CN3CCOC(Cn4cncn4)C3)co2)c1` (configuration not stated), the values for the Percent Effect in experiment [1] and in experiment [2] were -4% and 1.8%, respectively.

As to `c1ccc(OCC2CC3(CCN(c4ncccn4)CC3)CO2)nc1` (configuration not stated), the Percent Effect was 4.62% in experiment [1] and -0.916% in experiment [2].

With `CCCNCc1cn(C)nc1-c1cccnc1`, the Percent Effect in experiment [1] is -0.663%; in experiment [2] it was -14.7%.

Turning to `CCn1nnc2c1C(COC)CN(Cc1ccsc1)C2` (configuration not stated), the Percent Effect is -1.23% in experiment [1] and -3.86% in experiment [2].

As for `CNC(=O)[C@@]12CCCN(c3ncccn3)[C@@H]1CN(C(=O)NC(C)C)C2`, the Percent Effect in experiment [1] is 1.62%; in experiment [2], -25.1%.

With `CNC(=O)[C@@]12CCC3(CCN(C(C)=O)CC3)[C@@H]1CN(S(C)(=O)=O)C2`, the Percent Effect is -0.917% in experiment [1] and -15.9% in experiment [2].

As for `CC1CN(C(=O)c2ccn(-c3cccc(Cl)c3)n2)CCO1` (configuration not stated), the values for the Percent Effect in experiment [1] and in experiment [2] were -3.19% and -15%, respectively.

Turning to `Cc1nc(NC2CCCC2)cc(C2CCN2C(=O)c2cccnc2)n1` (configuration not stated), the values for the Percent Effect in experiment [1] and in experiment [2] were 2.75% and 2.33%, respectively.

As for `Cc1ncc2c(n1)CCN(C(=O)Cc1c(C)noc1C)C2`, the Percent Effect in experiment [1] is -2.87%; in experiment [2], -13.9%.

With `O=C(CCc1cscn1)NS(=O)(=O)c1ccc2ccccc2c1`, the figures for the Percent Effect in experiment [1] and in experiment [2] were -3.43% and 11.4%, respectively.

Consider `COc1cc(C(=O)NS(=O)(=O)c2cccc(C#N)c2)ccc1C`, for which the Percent Effect in experiment [1] is -2.04%; in experiment [2], -1.16%.

On to `Cc1ccc(C(=O)Nc2cc(C(C)C)n[nH]2)cn1`, for which the Percent Effect in experiment [1] was determined as 2.73%; in experiment [2] it was 1.39%.
